Experimental findings from PubChem BioAssay (NCATS) are described below.

Records with an inconclusive call do not appear. Entries that show only a call come without a potency. Active and inactive are the calls of the source. Calls follow the shape of the dose curve; as a rule, active = well fitted cell-killing curve with a large enough effect; inconclusive = small, poorly fitted or top-dose-only effect; inactive = flat fitted curve, though single readings scatter.
Potency is read from the fitted curve at half-maximal effect.

The assay is described as follows: HepG2 cells viability qHTS for Zika virus inhibitors (AID 1347168). The conditions noted are these: Zika counter-screen; series mostly up to 45.9 µM. From the text:
Avindra Nath, Ph.D., National Institute of Neurological Disorders and Stroke (NINDS), Bethesda, MD
Radhakrishnan Padmanabhan, Ph.D., Georgetown University (GU), Washington D.C.
Zika Virus causes congenital defects, including microcephaly and is associated with Guillain-Barre syndrome, eningoencephalitis and myelitis in infected adult. […] Using a target-based approach, we hope to establish a screening paradigm to uncover novel, cell-active NS2B-NS3 protease (Zika Virus) specific inhibitors from NCATS' collection of small molecules using qHTS.
Four assay panel was created to identify potential Zika Virus inhibitors. Namely, (1) GU unlinked NS2B-NS3 AMC tagged protease qHTS, (2) GU unlinked NS2B-NS3 Rhodamine tagged protease qHTS, (3) NINDS linked NS2B-NS3 AMC tagged protease qHTS, (4) NINDS linked NS2B-NS3 Rhodamine tagged protease qHTS. Identified inhibitors were screened against the Vero and HepG2 cell viability assays using CellTiter Glo to exclude cytotoxic compounds.
Early Translation Branch (ETB)
National Center for Advancing Translational Sciences (NCATS), Rockville, MD
National Institute of Health (NIH), Bethesda, Maryland
Vero and HepG2 Cell Viability Assay:
Vero and HepG2 cell cytotoxicity were determined using a luminescent readout with CellTiter Glo reagent (Promega, Madison, WI), which is based on measuring the ATP content within cells. Briefly, 4 microL of Vero or HepG2 cells at 2.5 x 10^5 cells/mL in DMEM containing 4% FBS were dispensed into 1536-well solid bottom tissue treated white plate using a Multidrop Combi dispenser (Thermo Scientific). Plates were incubated at 37 degrees C, 95% humidity, and 5% CO2 overnight to allow for cell attachment. Compounds were dissolved in DMSO at different concentrations and transferred via pintool (Wako Automation), for a final concentration of 0.029 µM - 57 microM. Plates were again incubated for 24 to 48 hours, followed by a 2 microL addition of CellTiter Glo. Finally, plates were incubated for 30 minutes at 37 degrees C and 5% CO2 before being read on a ViewLux (Perkin Elmer) for luminescence.
A general note: Quantitative high-throughput screening tests each substance at several concentrations.
For `CN(C)C(=O)[C@H](O)[C@H](Cc1ccccc1)NC(=O)c1cc2cc(Cl)ccc2[nH]1`, the Potency entry was “inactive”.
The same measure for `CN(C)c1ccc(O)c2c1C[C@H]1C[C@H]3[C@H](N(C)C)C(=O)C(C(N)=O)=C(O)[C@@]3(O)C(=O)C1=C2O`: “inactive”; for `CC(C)C[C@H](NC(=O)[C@H](Cc1ccccc1)NC(=O)c1cnccn1)B(O)O`: 0.0466 µM (active).
In the case of `Cc1c(OCC(F)(F)F)ccnc1CS(=O)c1nc2ccccc2[nH]1` (stereo not drawn) it was “inactive”; in that of `CC(C)c1ccc2c(c1)c(SC(C)(C)C)c(CC(C)(C)C(=O)O)n2Cc1ccc(Cl)cc1`, “inactive”; in that of `Oc1ccc(-c2nc(-c3ccc(F)cc3)c(-c3ccncc3)[nH]2)cc1`, “inactive”.
Regarding `COc1c2occc2cc2ccc(=O)oc12`, the Potency result was “inactive”.
For `Cc1nc(-c2ccc(OCC(C)C)c(C#N)c2)sc1C(=O)O`, the Potency entry was “inactive”.
The same measure for `Cc1nc(Nc2ncc(C(=O)Nc3c(C)cccc3Cl)s2)cc(N2CCN(CCO)CC2)n1`: 79.4 µM (active).
The same measure for `S=c1nc[nH]c2nc[nH]c12`: “inactive”.
In the case of `O=C(O)c1cn(-c2ccc(F)cc2)c2cc(N3CCNCC3)c(F)cc2c1=O` it was “inactive”; in that of `COc1cc2c(cc1OC)C1CC(=O)C(CC(C)C)CN1CC2` (stereo not drawn), “inactive”; in that of `C=C(c1ccc(C(=O)O)cc1)c1cc2c(cc1C)C(C)(C)CCC2(C)C`, “inactive”.
